Shown are actives, neighbours in structure and some others; about 3.4% of the full set was active somewhere.
ADAM10 inh = inhibitors of human ADAM10; O14672; recombinant ADAM10, EDANS/DABCYL FRET peptide cleavage, 3 h; inhibition, % at 7 µM; hit rate 0.62% among 370,000;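 active = inhibition above a per-campaign cutoff equal to the mean of compounds falling between control-based bounds plus 3 SD, cut at about 20% in these data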;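 also: 0% = DMSO wells while the 100% control is not disclosed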
Target sequence (O14672 214-748 limits assumed): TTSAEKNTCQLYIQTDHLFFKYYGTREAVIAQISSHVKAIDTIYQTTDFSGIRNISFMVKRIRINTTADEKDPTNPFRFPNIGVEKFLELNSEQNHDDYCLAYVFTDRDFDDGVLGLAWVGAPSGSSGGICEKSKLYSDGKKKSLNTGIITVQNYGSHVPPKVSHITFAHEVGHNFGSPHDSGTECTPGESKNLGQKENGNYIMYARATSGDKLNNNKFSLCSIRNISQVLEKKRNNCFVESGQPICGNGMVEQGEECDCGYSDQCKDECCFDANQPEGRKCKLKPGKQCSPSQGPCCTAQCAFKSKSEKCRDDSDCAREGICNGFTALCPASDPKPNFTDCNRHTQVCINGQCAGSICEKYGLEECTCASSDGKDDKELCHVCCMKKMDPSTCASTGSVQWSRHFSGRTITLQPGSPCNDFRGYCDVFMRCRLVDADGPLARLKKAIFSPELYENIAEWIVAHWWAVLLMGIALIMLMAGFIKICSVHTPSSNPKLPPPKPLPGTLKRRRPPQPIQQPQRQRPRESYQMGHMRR
HGIII-sPLA2 inh = Inhibits HGIII-sPLA2 liposome hydrolysis, primary screen; inhibition, % at 12.2 µM; hit rate 0.56% among 370,000; QFRET BODIPY PC-A2 liposome hydrolysis, fluorescence;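 active = inhibition above mean plus 3 SD of compounds lying within the high and low control bounds, cut at about 19% in these data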;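 also: 0% = median of test compound wells and 100% = no enzyme DMSO wells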
PLCg1 inh = inhibitors of human phospholipase C gamma1. P19174. purified PLC-gamma1, fluorogenic substrate, fluorescence. inhibition, % at 12.2 µM. hit rate 0.84% among 370,000. AID 720700; in the data active = inhibition above about 9.5%
KLK7 zymogen act = activators of human kallikrein-7 zymogen. P49862. AID 652039. hit rate 0.9% among 370,000. activation, % at 7 µM. purified proKLK7, EDANS-DABCYL substrate fluorescence; 100% is mature enzyme control, 0% vehicle;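 active = activation above the mean of all tested compounds plus 3 SD, computed per campaign excluding outliers beyond control limits, cut at about 13% in these data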
ADAM17 inh = inhibitors of human ADAM17; recombinant ADAM17, EDANS/DABCYL FRET peptide cleavage; hit rate 0.83% among 370,000; AID 720648; P78536; inhibition, % at 6.95 µM;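 active = inhibition above the mean of compounds lying between control limits plus 3 SD, set per campaign, cut at about 8.5% in these data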;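 also: 0% = DMSO-only wells as the low control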
PLCb3 inh = PLC-beta3 (human) inhibition, primary screen. Q01970. Purified PLC-beta3, fluorogenic substrate, fluorescence. inhibition, % at 12.2 µM. hit rate 0.18% among 370,000; in the data active = inhibition above about 11%;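 also: 0% = median of compound wells on plate and 100% = full blocker control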
KLK7 act conf = proKLK7 activation, confirmation | AID 686949 | purified proKLK7, EDANS-DABCYL substrate fluorescence; scaled: vehicle 0, mature enzyme 100 | hit rate 68% among 3,200 | activation, % at 7 µM | shares compounds with KLK7 zymogen act;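 active = activation, as change over the incubation, above the mean of all tested compounds plus 3 SD, cut at about 13% in these data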
EDANS interfere = optically interferes with EDANS-DABCYL signal, flagging KLK7 hits. EDANS-DABCYL substrate fluorescence interference, no enzyme, 4 h; solvent 0%, active enzyme control 100%. activation, % at 7 µM. hit rate 80% among 3,200. shares compounds with KLK7 zymogen act;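 active = activation above the all-compound mean plus 3 SD, ignoring values outside control-based bounds, cut at about 4.8% in these data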;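 also: value is the 4 h activation minus the activation read at time zero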
The depositor's hits bear a star; i = inactive; . = no result shown.

SMILES | ADAM10 inh | HGIII-sPLA2 inh | PLCg1 inh | KLK7 zymogen act | ADAM17 inh | PLCb3 inh | KLK7 act conf | EDANS interfere
Cc1ccccc1C(=O)NC1CCCCN(Cc2ccc(Cl)cc2)C1=O (stereo not given) | -2 | 7 | 0 | 0 | -7 | 0 | . | .
c1csc(CNc2nc(Oc3ccncc3)c3sccc3n2)c1 | i | 14 | i | 17* | -296 | i | 5 | 12*
CN(c1cccnc1)c1ccc(NC(=O)Cc2c[nH]c3ccccc23)cc1Br | -28 | -5 | -46 | -2 | -10 | -65 | . | .
Cc1cccc(CN2CCc3c([nH]c4ccccc34)C2C(C)(C)C)n1 (stereo not given) | -123 | -8 | -93 | 13* | -50 | -117 | 7 | 12*
CCOC(=O)c1cc2c(=O)n3ccccc3nc2n(CCCOC)c1=NC(C)=O | i | 10 | i | 62* | i | i | 7 | 7.2*
O=C(CN1CCN(Cc2ccccc2)CC1)N/N=C/c1cccs1 | -3 | -1 | 0 | -1 | 0 | -4 | . | .
Cc1cc(=O)oc2cc(O)cc(OCc3ccccc3)c12 | i | -42 | i | 35* | i | i | 66* | 78*
CSc1ccc(/C=C/C(=O)c2ccc(O)cc2)cc1 | -11 | -18 | -195 | 28* | -3 | -203 | 2 | 2
Cc1ccc2nc(NC(=O)c3cccs3)sc2c1 | -313 | -18 | -67 | 27* | -58 | -93 | 4 | 12*
O=C(ONC(=O)C1C2C=CC(C2)C1C(=O)NOC(=O)c1ccccc1)c1ccccc1 (stereo not given) | 4 | 5 | 0 | 45* | 1 | 4 | 0 | -1
CCC(c1nnnn1CC1CCCO1)N(CCCO)Cc1cc2cccc(C)c2[nH]c1=O (stereo not given) | -63 | 1 | -116 | 4 | -14 | -147 | . | .
CCN1CCN(C(=S)Nc2ccc3nc(N4CCN(CC)CC4)cc(C)c3c2)CC1 | i | -7 | -226 | 8 | -158 | -269 | . | .
CN(C(=O)C(C)(C)C)[C@H]1C[C@H]2c3[nH]c4ccccc4c3CCN2C(=O)[C@H]1CO | i | -8 | -497 | 27* | -403 | i | 9 | 9.6*
Cc1ccc(-c2cc(C(=O)NCCN3CCOCC3)c3ccccc3n2)o1 | -485 | 1 | i | 49* | -149 | i | 49* | 66*
Nc1nc2nc(-c3cccs3)cc(C(F)(F)F)n2n1 | i | 3 | i | 82* | i | i | 75* | 78*
Cc1cc(=O)oc2cc(O)ccc12 | i | 4 | i | 99* | i | i | 63* | 64*
CCOc1ccccc1N=c1oc2cc(O)ccc2cc1C(=O)NCC1CCCO1 (stereo not given) | i | -14 | i | 88* | i | i | 12 | 14*
COc1ccc(C(=O)NNC(=O)c2ccc3ccccc3c2O)cc1 | -22 | -2 | -7 | 0 | -8 | -17 | . | .
O=C1NC2(CCCCC2)Cc2ccccc21 | 6 | -4 | -1 | 0 | -3 | 2 | . | .
O=S1(=O)c2ccc(Br)cc2OC[C@@H](c2ccccc2)N1Cc1cn(Cc2ccccc2)nn1 | 8 | -1 | 0 | 0 | 4 | 5 | . | .
COC(=O)[C@H]1C[C@@]2(n3ccc4ccccc43)c3ccccc3N[C@H]2N1 | -8 | 7 | -4 | 0 | -6 | -4 | . | .
CC(=O)N=c1c(C#N)cc2c(=O)n3ccccc3nc2n1CCCOC(C)C | i | -3 | -366 | 35* | i | i | -6 | -2
COc1ccc(-c2cc(C(=O)OCC(=O)NC(C)C)c3ccccc3n2)cc1 | -112 | 0 | -267 | 21* | -44 | -407 | 33* | 40*
CS(=O)(=O)N[C@@H]1C[C@@H]2O[C@H](CO)CC[C@@H]2O[C@@H]1CCc1ccc(-c2ccccc2F)cc1 | 6 | -19 | 3 | 1 | 1 | 3 | . | .
C=CCN1C(=O)[C@@H](CC(=O)NCC23CC4CC(CC(C4)C2)C3)[C@]2(C(=O)OCC)CCCCC/C=C/12 | 1 | -6 | 3 | 0 | 0 | -2 | . | .
SMILES | ADAM10 inh | HGIII-sPLA2 inh | PLCg1 inh | KLK7 zymogen act | ADAM17 inh | PLCb3 inh | KLK7 act conf | EDANS interfere
C#CCN(C[C@@H]1[C@@H](OC(=O)NCc2ccco2)[C@@H](OC(=O)NCc2ccco2)Cn2c(=O)ccc(=O)n21)S(=O)(=O)c1ccc(C)cc1 | -8 | -11 | -3 | 0 | -4 | -6 | . | .
Cn1c(N)c(C(=O)COC(=O)c2cc(-c3ccco3)nc3ccccc23)c(=O)n(C)c1=O | -16 | -6 | -14 | 0 | 4 | -22 | . | .
O=C1NC(Cc2ccccc2)c2nc3ccc(F)cc3c(=O)n2-c2ccccc21 (stereo not given) | 9 | 1 | 0 | 0 | -1 | -1 | . | .
C=CCn1c(SCC(=O)Nc2ccc(-c3nc4ccc(C)cc4s3)cc2)nnc1-c1ccccc1 | i | -1 | -59 | 26* | -142 | -77 | 67* | 67*
C[C@@H]1CN([C@H](C)CO)C(=O)c2c(c3ccccc3n2C)-c2ccccc2CO[C@H]1CN(C)Cc1ccccc1 | -2 | -3 | 1 | 1 | -4 | 0 | . | .
COc1ccc(-c2cc(C(=O)OCC(=O)NC3CC3)c3ccccc3n2)cc1 | -312 | 2 | i | 16* | -92 | i | 11 | 9.7*
CS(=O)(=O)Nc1ccc(C2=NN(C(=O)CCCC(=O)O)C(c3cccs3)C2)cc1 (stereo not given) | i | -2 | -414 | 26* | i | i | 48* | 74*
CN1CCN(S(=O)(=O)c2ccc3c4c(cccc24)C(=O)N3)CC1 | i | 16 | i | 66* | -238 | i | 41* | 49*
COC(=O)c1ccccc1S(=O)(=O)NC(=O)[C@H]1O[C@@H](n2ccc(=O)[nH]c2=O)[C@H](O)[C@@H]1O | -7 | 5 | 3 | 0 | 1 | 6 | . | .
CCC(C)NC(=O)c1cc(-c2cccs2)nc2ccccc12 (stereo not given) | i | 8 | -412 | 26* | -491 | i | -15 | -27
NNC(=O)c1ccc(CSc2cccc3cccnc23)cc1 | -303 | 2 | -123 | 13* | -114 | -196 | 4 | -1
